Data taken from PubChem BioAssay (NCATS).
Where “and” joins values, the source holds several entries; their conditions need not be identical. Equal entries are not always repeated. Records with an inconclusive call do not appear. Some compounds were tested as several samples or in several runs, with calls that do not always agree. Calls of active or inactive are those of the source. Calls come from the whole dose curve; as a rule, active = well fitted inhibition curve with a large enough effect; inconclusive = small, poorly fitted or top-dose-only effect; inactive = flat fitted curve, though single readings scatter.

Assays:
NIH3T3 [1] = assay: Cytotoxic Profiling of Annotated Libraries Using Quantitative High-Throughput Screening (AID 1296008); details: Five cell lines viability, CellTiter-Glo ATP luminescence, 48-72 h; max response: active compounds read low
Summary of the method: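 Cytotoxicity was measured as CellTiter-Glo ATP luminescence, read after 10 min at room temperature. Compound treatment of the cells lasted 48 or 72 hr at 37 degrees Celsius in a qHTS format.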

MCC-26 = assay: qHTS assay to identify novel small-molecules to repurpose for Merkel cell carcinoma treatment (AID 1296009); details: MCC and control cell lines, CellTiter-Glo viability, 72 h; series mostly up to 46 µM
Summary of the method: (§1)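 Cell viability measured by CellTiter-Glo following 72 hr compound treatment at 37 degree celsius, with NPC and MIPE libraries tested in 8- and 11-point concentration series.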

MKL-2 = assay: as above; details: MCC and control cell lines, CellTiter-Glo viability, 72 h; series mostly up to 46 µM
Summary of the method: as §1

UISO = assay: as above; details: MCC and control cell lines, CellTiter-Glo viability, 72 h; series mostly up to 46 µM
Summary of the method: as §1

MCC-13 = assay: as above; details: MCC and control cell lines, CellTiter-Glo viability, 72 h; series mostly up to 46 µM
Summary of the method: as §1

MKL-1 = assay: as above; details: MCC and control cell lines, CellTiter-Glo viability, 72 h; series mostly up to 46 µM
Summary of the method: as §1

WaGa = assay: as above; details: MCC and control cell lines, CellTiter-Glo viability, 72 h; series mostly up to 46 µM
Summary of the method: as §1

NIH3T3 [2] = assay: as above; details: MCC and control cell lines, CellTiter-Glo viability, 72 h; at 44.8 µM (top of the series) unless noted
Summary of the method: as §1

HACAT = assay: as above; details: MCC and control cell lines, CellTiter-Glo viability, 72 h; at 44.8 µM (top of the series) unless noted
Summary of the method: as §1

HEK293T = assay: as above; details: MCC and control cell lines, CellTiter-Glo viability, 72 h; at 44.8 µM (top of the series)
Summary of the method: as §1
% is set by controls: 0 for no effect and ±100 for the full control effect; potency is the fitted concentration of half-maximal effect.
Note: nearly all actives have a fitted effect of over 60% in size.

COc1cc(N2CCC(N3CCN(C)CC3)CC2)ccc1Nc1ncc(Cl)c(Nc2ccccc2S(=O)(=O)C(C)C)n1
inactive: Potency (MKL-2) | Potency (UISO)
active: Potency (NIH3T3 [1]) 1.64 µM | Potency (MCC-26) 5.9 µM

CO[C@H]1C[C@@H]2CC[C@@H](C)[C@@](O)(O2)C(=O)C(=O)N2CCCC[C@@H]2C(=O)O[C@H]([C@H](C)C[C@@H]2CC[C@H](OCCO)[C@H](OC)C2)CC(=O)[C@H](C)C=C(C)[C@@H](O)[C@@H](OC)C(=O)[C@H](C)C[C@H](C)C=CC=CC=C1C
inactive: Potency (MCC-13) | Potency (MKL-2)
active: Potency (NIH3T3 [1]) 8.33 µM | Potency (UISO) 833 nM

CO[C@H]1C=CC=C(C)C(=O)NC2=CC(=O)C(NCCN(C)C)=C(C[C@@H](C)C[C@H](OC)[C@@H](O)[C@@H](C)C=C(C)[C@@H]1OC(N)=O)C2=O
active: Potency (NIH3T3 [1]) 0.132 µM | Potency (MCC-13) 4.69 µM | Potency (MKL-1) 1.05 µM | Potency (MKL-2) 14.8 µM | Potency (UISO) 296 nM

COc1ccc2cccc(CCNC(C)=O)c2c1
inactive: max response (NIH3T3 [1]) -3.32% | Potency (MCC-13) | Potency (MKL-1) | Potency (MKL-2) | Potency (UISO) | Potency (WaGa)

CCC(=O)O[C@]1(C(=O)CO)CC[C@H]2[C@@H]3CCC4=CC(=O)CC[C@]4(C)[C@@H]3CC[C@@]21C
inactive: outcome (NIH3T3 [1]) | Potency (MCC-13) | Potency (MKL-1) | Potency (MKL-2) | outcome (NIH3T3 [2]) | Potency (UISO) | Potency (WaGa)

COc1ncc(-c2ccc3nccc(-c4ccnnc4)c3c2)cc1NS(=O)(=O)c1ccc(F)cc1F
active: Potency (NIH3T3 [1]) 0.0037 µM | Potency (MCC-13) 0.833 µM | Potency (MKL-1) 1.48 µM | Potency (MKL-2) 0.105 µM | Potency (UISO) 23.5 nM | Potency (WaGa) 0.526 µM

CC1=C(/C=C/C(C)=C/C=C/C(C)=C/C(=O)Nc2ccc(O)cc2)C(C)(C)CCC1
active: Potency (NIH3T3 [1]) 21.1 µM | Potency (MKL-1) 26.6 µM | Potency (MKL-2) 10.6 µM | Potency (UISO) 9440 nM | Potency (WaGa) 23.7 µM

CCCCC1C(=O)N(c2ccccc2)N(c2ccccc2)C1=O
inactive: max response (NIH3T3 [1]) -4.9% | Potency (MCC-13) | Potency (MKL-1) | Potency (MKL-2) | Potency (UISO) | Potency (WaGa)

CN1CCN(CCOc2cc(OC3CCOCC3)c3c(Nc4c(Cl)ccc5c4OCO5)ncnc3c2)CC1
inactive: Potency (MKL-1) | Potency (MKL-2) | Potency (UISO) | Potency (WaGa)
active: Potency (NIH3T3 [1]) 1.66 µM and 651 nM

C=CCc1ccc(O)c(-c2ccc(O)c(CC=C)c2)c1
inactive: max response (NIH3T3 [1]) -7.37% | Potency (MCC-13) | Potency (MCC-26) | Potency (WaGa)

CC[C@H]1OC(=O)[C@H](C)[C@@H](O[C@H]2C[C@@](C)(OC)[C@@H](O)[C@H](C)O2)[C@H](C)[C@@H](O[C@@H]2O[C@H](C)C[C@H](N(C)C)[C@@H]2O)[C@](C)(O)C[C@@H](C)CN(C)[C@H](C)[C@@H](O)[C@]1(C)O
inactive: outcome (HACAT) | Potency (MCC-13) | Potency (MKL-1) | outcome (NIH3T3 [2]) | Potency (UISO) | Potency (WaGa)

COCCOc1nc(-c2ccc(Cl)c(Cl)c2)n(-c2ccc(NC(=O)CCl)cc2)n1
inactive: outcome (HACAT) | Potency (MCC-13) | Potency (MCC-26) | Potency (MKL-1)

c1ccc2c(Cc3c[nH]c4ccccc34)c[nH]c2c1
active: Potency (UISO) 469 nM
inactive: outcome (HACAT) | Potency (MCC-13) | Potency (MCC-26) | Potency (MKL-1) | Potency (WaGa)

NC(=O)c1cccc(-c2cc(Nc3ccc(OC(F)(F)F)cc3)ncn2)c1
inactive: outcome (HACAT) | Potency (MCC-13) | Potency (MKL-1)

O=C(O)c1ccc(-c2cc3cccnc3c(-c3ccc4nonc4c3)n2)cc1
inactive: outcome (HACAT) | Potency (MCC-13) | Potency (MCC-26)

CC(=O)N[C@@H](CS)C(=O)O
inactive: outcome (HEK293T) | Potency (MCC-13) | Potency (MCC-26) | Potency (MKL-1) | Potency (MKL-2) | outcome (NIH3T3 [2]) | Potency (UISO) | Potency (WaGa)

CNC1CCC(N(Cc2cccc(-c3ccncc3)c2)C(=O)c2sc3c(F)ccc(F)c3c2Cl)CC1 (configuration not stated)
inactive: outcome (HACAT) | Potency (MCC-13) | Potency (WaGa)

COc1ccc2cc(-c3nc(-c4ccc(S(C)=O)cc4)[nH]c3-c3ccncc3)ccc2c1 (configuration not stated)
inactive: outcome (HACAT) | Potency (MCC-13) | Potency (MKL-1) | Potency (UISO) | Potency (WaGa)

CC1(C)CCC[C@@]2(C)[C@@H]1CC[C@@]1(C)OC(=O)C[C@H]21
inactive: outcome (HACAT) | Potency (MCC-13) | Potency (MCC-26) | Potency (MKL-1) | Potency (MKL-2) | Potency (UISO) | Potency (WaGa)

COc1cc(NC(=O)c2ccc(-c3ccc(Cl)cc3)o2)cc(OC)c1
inactive: outcome (HACAT) | Potency (MCC-13) | Potency (MCC-26) | Potency (MKL-1) | Potency (MKL-2) | Potency (UISO) | Potency (WaGa)

COc1cc2ncnc(-n3nc(-c4ccccn4)nc3N)c2cc1OC
inactive: outcome (HACAT) | outcome (HEK293T) | Potency (MCC-13) | Potency (MKL-1) | Potency (MKL-2) | Potency (WaGa)

O=C(O)CCC1CCC(c2cc(F)ccc2F)(S(=O)(=O)c2ccc(Cl)cc2)CC1 (configuration not stated)
inactive: outcome (HACAT) | Potency (MCC-13) | Potency (MKL-1) | Potency (UISO)

CC(C(=O)O)c1ccc(-c2ccccc2)c(F)c1 (configuration not stated)
inactive: outcome (HACAT) | Potency (MCC-13) | Potency (MCC-26) | Potency (MKL-1) | Potency (MKL-2) | Potency (UISO) | Potency (WaGa)

CC1(C)S[C@H]2[C@H](NC(=O)[C@@H](N)c3ccc(O)cc3)C(=O)N2[C@@H]1C(=O)O
inactive: outcome (HACAT) | Potency (MCC-13) | Potency (MCC-26) | Potency (UISO)
active: Potency (MKL-2) 4.18 µM | Potency (WaGa) 2.64 µM
